Experimental data from PubChem BioAssay AID1159580 (chemical genetic matrix, 2015).
The campaign covered roughly 5,500 compounds. About 2,000 (36%) were called active. About 18% were inconclusive and are not listed. No stated cut-off is given here; in the data, active means normalized growth mostly below about 0.91 (no sharp cut-off); inconclusive means no clear call, values can overlap the other calls; inactive means mostly above about 0.92. The list shows a part of the results.

Test: chemical genetic growth profiling, strain panel (AID 1159580);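 further: tested at 20 µM; growth read once vehicle control cultures reached saturation at 30 °C; 1 = growth at the plate median or of vehicle wells; lower values mean less growth of the strain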
Details: S. cerevisiae deletion strains, growth OD

Measured: normalized growth

N#C/C(N=Cc1cc(Cl)cc(Cl)c1O)=C(\C#N)N=Cc1cc(Cl)cc(Cl)c1O
inactive: locus YAR019C, strain CDC15, hits give low values 0.923 | locus YBL105C, strain PKC1, hits give low values 0.929 | locus YBR135W, strain CKS1, hits give low values 0.927 | locus YBR136W, strain MEC1, hits give low values 0.917 | locus YBR160W, strain CDC28, hits give low values 0.922 | locus YDL017W, strain CDC7, hits give low values 0.923 | locus YDL028C, strain MPS1, hits give low values 0.915 | locus YDL101C, strain DUN1, hits give low values 0.954 | locus YDL108W, strain KIN28, hits give low values 0.926 | locus YDL132W, strain cdc53, hits give low values 0.943 | locus YDL214C, strain PRR2, hits give low values 0.754 | locus YDR052C, strain DBF4, hits give low values 0.936 | locus YDR054C, strain cdc34, hits give low values 0.916 | locus YDR226W, strain ADK1, hits give low values 0.925 | locus YER123W, strain YCK3, hits give low values 0.735 | locus YER133W, strain GLC7, hits give low values 0.725 | locus YFL009W, strain cdc4, hits give low values 0.931 | locus YFL029C, strain CAK1, hits give low values 0.929 | locus YFR003C, strain YPI1, hits give low values 0.914 | locus YFR019W, strain FAB1, hits give low values 0.912 | locus YFR028C, strain CDC14, hits give low values 0.931 | locus YIL147C, strain SLN1, hits give low values 0.914 | locus YJL128C, strain PBS2, hits give low values 0.905 | locus YJR016C, strain ILV3, hits give low values 0.93 | locus YKL067W, strain YNK1, hits give low values 0.74 | locus YKL193C, strain SDS22, hits give low values 0.922 | locus YML070W, strain DAK1, hits give low values 0.747 | locus YMR001C, strain CDC5, hits give low values 0.919 | locus YMR277W, strain FCP1, hits give low values 0.92 | locus YNL006W, strain LST8, hits give low values 0.93 | locus YNL161W, strain CBK1, hits give low values 0.929 | locus YNL183C, strain NPR1, hits give low values 0.587 | locus YNL207W, strain RIO2, hits give low values 0.916 | locus YNL222W, strain SSU72, hits give low values 0.937 | locus YOL078W, strain AVO1, hits give low values 0.928 | locus YOL136C, strain PFK27, hits give low values 0.769 | locus YOR329C, strain SCD5, hits give low values 0.931 | locus YPL209C, strain IPL1, hits give low values 0.934 | locus YPR025C, strain CCL1, hits give low values 0.935 | locus YPR106W, strain ISR1, hits give low values 0.923 | locus YPR111W, strain DBF20, hits give low values 0.927 | strain NNK1, hits give low values 0.908 | strain TSCII, hits give low values 0.934
active: locus YDR477W, strain SNF1, hits give low values 0.503 | locus YGR040W, strain KSS1, hits give low values 0.621 | locus YGR052W, strain FMP48, hits give low values 0.552 | locus YGR092W, strain DBF2, hits give low values 0.129 | locus YHR030C, strain SLT2, hits give low values 0.381 | locus YHR079C, strain IRE1, hits give low values 0.397 | locus YHR082C, strain KSP1, hits give low values 0.587 | locus YHR205W, strain SCH9, hits give low values 0.415 | locus YJL095W, strain BCK1, hits give low values 0.448 | locus YJL157C, strain FAR1, hits give low values 0.664 | locus YJR066W, strain TOR1 (second series), hits give low values 0.588 | locus YJR066W, strain TOR1, hits give low values 0.414 | locus YKL048C, strain ELM1, hits give low values 0.594 | locus YKL101W, strain HSL1, hits give low values 0.538 | locus YKL203C, strain TOR2, hits give low values 0.454 | locus YLR113W, strain HOG1, hits give low values 0.509 | locus YLR133W, strain CKI1, hits give low values 0.52 | locus YLR403W, strain SFP1, hits give low values 0.457 | locus YMR205C, strain PFK2 (second series), hits give low values 0.609 | locus YNL020C, strain ARK1, hits give low values 0.403 | locus YNL307C, strain MCK1 (second series), hits give low values 0.286 | locus YOR061W, strain CKA2, hits give low values 0.349 | locus YOR119C, strain RIO1, hits give low values 0.476 | locus YOR231W, strain MKK1, hits give low values 0.475 | locus YPL031C, strain PHO85, hits give low values 0.547 | locus YPL153C, strain RAD53, hits give low values 0.538 | locus YPL204W, strain HRR25, hits give low values 0.63 | locus YPL256C, strain CLN2, hits give low values 0.503
